Reference: PubChem BioAssay (NCI)
About 83,000 compounds went through this panel and 20% of them were active in at least one assay; those are over-represented in the sample as a whole.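 Cell lines were cultured in 96-well plates, exposed to a single compound concentration, and assessed for percent growth 48 hours later.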 Unmarked numbers belong to inactive results. The source made the active and inactive calls. Rule for the calls: active = growth percent below 10; inactive = the rest.

The compounds below were run on HL-60(TB) leukemia (assay: NCI-60 one-dose screen, 48 h (100 = growth as untreated, 0 = no growth, -100 = all killed)). Settings: 10 µM unless noted.

| Structure (SMILES) | growth |
| --- | --- |
| O=C(CN1CCOCC1)Nc1ccc(-c2nc3ccccc3s2)cc1 | 101% |
| COc1cc(/C=C\c2cc(/C=C\c3ccc(O)c(OC)c3)n(C(=O)Nc3ccc(C(F)(F)F)cc3)n2)ccc1O | 15.2% |
| NC(=O)c1c(NC(=S)Nc2ccc(OC(F)(F)F)cc2)sc2c1CCC1(C2)OCCO1 | 94.2% |
| COC(=O)/C(CCC=C(C)C)=C1\[C@@H](OC(C)=O)C[C@@]2(C)[C@H]1C[C@@H](O)[C@H]1[C@@]3(C)CC[C@H](NCCCNCCCCNCCCN)[C@@H](C)[C@@H]3CC[C@@]12C | 37.2% |
| O=C(/C=C/c1c(-c2ccccc2)[nH]c2ccccc12)S(=O)(=O)c1ccccc1 | -22.1% (active) |
| CCOc1nc(-c2ccccc2)cc2c(O)c(C(=O)N/N=C/c3ccccc3)[nH]c(=O)c12 | 101% |
| O=C(Nc1ccc(Br)cc1)Nc1ccccc1Cl | 70.7% |
| COc1cc(-c2nnc(-c3c(-c4ccc(F)cc4)nc4ccccn34)o2)cc(OC)c1OC | 102% |
| CC1(C)CN(Cc2ccccc2)CCN1Cc1ccccc1 | 100% |
| Oc1ccc(Cl)cc1/C=N\NC(=S)N/N=C/c1cc(Cl)ccc1O | 12.2% |
| CC(C)(C)n1cc(-c2ccnc(NCCNS(=O)(=O)c3ccc(C(F)(F)F)cc3)c2)c(-c2cccc(O)c2)n1 | 29.3% |
| C=C(C)[C@@H]1CC[C@]2(C(=O)OC)CC[C@]3(C)[C@H](CC[C@@H]4[C@@]5(C)C/C(=C/c6ccc(OC)cc6)C(=O)C(C)(C)[C@@H]5CC[C@]43C)[C@@H]12 | 87.6% |
